Shiga inhibitor: inhibitors of Shiga toxin in Vero cells. Vero cells, Shiga toxin protein synthesis inhibition reporter. inhibition, % at 38.7 µM. 290,000 tested, 9.2% active. AID 2315; in the data active means inhibition mostly above about 28%, no sharp cut-off; inactive means mostly below about 43%; further: 0% is about no effect
CHX counter: counter-screen hit for Shiga toxin inhibitors, cycloheximide; cell reporter, cycloheximide protein synthesis inhibition counterscreen; max response, %; 300,000 tested, 12% active; AID 2314; in the data active means max response mostly above about 13%, no sharp cut-off; inactive means mostly below about 14%; further: read at 38.3 µM for the half of the compounds with a filed dose; 0% is about no effect
Marburg entry inh: Marburg virus entry inhibition; AID 540276; 300,000 tested, 1.8% active; Potency, µM (top dose mostly 37.8 µM), for the others: top-dose activity change, negative = inhibition, usual class: inhibitors; Marburg virus pseudotyped entry inhibition, cell reporter; calls by dose curve; tested in HEK293 cells; further: potency means the concentration at half of the fitted maximal effect; on the % scale 0 is the no-effect control and ±100 the full control effect
HCV inh: blocks hepatitis C virus; Huh7.5.1 HCVcc-Cre infection, luciferase reporter, 44 h; Potency, µM (top dose mostly 41.8 µM), for the others: top-dose activity change, negative = inhibition, most hits filed as inhibitors; 340,000 tested, 3.4% active; AID 651820; active means well fitted inhibition curve with a large enough effect; inconclusive means small, poorly fitted or top-dose-only effect, or another doubt; inactive means no such curve, though single readings can be large or run the other way; further: potency means the concentration at half of the fitted maximal effect; on the % scale 0 is the no-effect control and ±100 the full control effect
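Compounds are dispensed onto cells plated 4 h earlier at 1,000 per well, with HCVcc-Cre virus (about 0.5 moi) added next. Following 44 h of culture, luminescent signal is measured for 15 sec after 15 min with substrate at room temperature.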
Lassa entry inh: blocks Lassa virus binding to or entry into cells | Lassa virus pseudotype entry inhibition, cell reporter | Potency, µM (doses to about 37.9 µM), inactives show at the highest dose activity change, negative = inhibition, usual class: inhibitors | 300,000 tested, 1.2% active | AID 540256; calls by dose curve; tested in HEK293 cells; further: potency means the concentration at half of the fitted maximal effect; on the % scale 0 is the no-effect control and ±100 the full control effect; nearly all actives have a fitted effect of over 50% in size
FMDV inh: antivirals against foot and mouth disease virus; FMDV antiviral cell-based qHTS; Potency, µM (doses to about 57.9 µM), for inactives: at the highest dose activity change, negative = inhibition, usual class: inhibitors; 410,000 tested, 1.2% active; AID 1159524; calls by dose curve; tested in HEK293T cells; further: read-out not given here; potency means the concentration at half of the fitted maximal effect; on the % scale 0 is the no-effect control and ±100 the full control effect; nearly all actives have a fitted effect of over 45% in size
Numbers without * were called inactive; ? = inconclusive; . = not tested or not shown; + = active, no number; [ ] = dose if it differs, or a comment. An excerpt weighted towards active compounds, which were near 13% of everything screened.

SMILES	Shiga inhibitor	CHX counter	Marburg entry inh	HCV inh	Lassa entry inh	FMDV inh
COc1ccc(/C(O)=C2/C(=O)C(=O)N(Cc3cccnc3)C2c2ccccn2)cc1 (centres undefined)	61.1*	23.7*	9.7%	?	15.0%	9.4%
CCC(=O)c1ccc(OCCSc2ncccn2)cc1	87.7*	53.4*	-25.8%	0.0%	?	7.1%
COc1ccc(C(=O)/C=C/c2ccc(F)cc2)c(OC(=O)c2ccc([N+](=O)[O-])cc2)c1	20.9	22.9*	2.4%	?	1.6%	2.6%
Cc1ccc2nc(NC(=O)c3ccc(-c4nc5ccccc5s4)s3)sc2c1	86.3*	50.6*	-4.6%	-2.1%	23.6%	17.5%
Cc1ccc2oc(=O)c3cnn(CC(=O)Nc4ccccc4N4CCN(C)CC4)c3c2c1	-3.0	-3.8	2.9%	14.1µM*	.	-20.5%
C=C1CC2C(CCC3(C)C2CCC3(O)C(C)=O)C2(C)CCC(=O)C=C12 (centres undefined)	-14.8	-2.9	?	-12.2%	5.62µM*	25.1µM*
CCOC(=O)c1cnc2c(ccc3ccccc32)c1Cl	121.1*	21.4*	15.8%[46.1 µM]	6.7%	13.3%[46.1 µM]	61.5%
O=C(NN1CCOCC1)c1ccc(Cl)cc1Cl	.	.	.	12.9%	.	0.6%
O=C(COc1ccccc1Cl)Nc1ccccc1C(=O)Nc1cccc(C(=O)O)c1	32.8	40.4*	.	26.8%	.	22.4%
COc1ccc(-c2cc3ccc(OCC(C)=O)cc3oc2=O)cc1	126.7*	57.1*	.	?	.	36.4%
COCCSc1nnc(NC(=O)CSc2ccccc2)s1	-9.0	7.7	4.6%	-8.7%	-13.0%	.
CC(C)OCCCn1c(SC(C)C(=O)NC2CC2)nc2ccccc2c1=O (centres undefined)	.	.	9.3%	4.4%	-0.6%	-7.6%
CCC(CC)NC(=O)Nc1cccc(C)c1C	18.6	1.2	.	1.5%	.	-5.5%
CCN(CC)S(=O)(=O)c1cc(NC(=O)Cc2n[nH]c(=O)c3ccccc23)ccc1C	16.3	-1.5	?	?	?	0.0%
NC(=O)c1c(NC(=O)c2ccccc2)sc2c1CCc1ccccc1-2	32.9	21.3*	?	1.1%	-12.2%	57.7%
COc1ccc(C(=O)Nc2cccc(/C(C)=N\NC(=O)c3ccoc3C)c2)cc1OC	60.2*	44.6*	16.2%[46.1 µM]	?	?	-1.2%
C=CCC1(CC=C)CCCN1C(=O)c1cc(COc2ccc(F)c(F)c2)on1	12.3	2.6	.	?	.	?
Cc1ccc(C(=O)CCC(=O)NNC(=O)c2ccccc2O)cc1	.	.	.	1.1%	.	-19.5%
COc1ccc2sc(-c3ccccc3OC)c(-c3ccc(OCCN(C)C)cc3)c2c1	.	.	.	10µM*	.	-4.2%
O=S(=O)(c1cc(C(F)(F)F)ccc1Cl)N1CCCCCC1	-1.6	8.9	-4.9%	5.7%	-6.9%	.
O=C(CCCc1ccccc1)Nc1ccccc1C(F)(F)F	.	12.5*	4.7%[46.1 µM]	12.5%	?	23.9%
COc1ccc(S(=O)(=O)Nc2cccc(C)c2C)c2cccnc12	-4.6	-5.2	?	-6.2%	?	18.6%
COc1ccc(Cl)cc1N(C)C(=O)c1ccc2c(=O)n3c(nc2c1)CCCCC3	.	.	3.2%[46.1 µM]	.	-6.5%[46.1 µM]	-25.7%
CN(CCC#N)c1ccc(/C=C(\C#N)c2ccccn2)cc1	+	48.2*	8.2µM*	?	2.24µM*	-73.8%
CCN(CC)c1ccc(/C=C(\C#N)c2ccccn2)cc1	26.2	35.5*	?	14.1µM*	5.8µM*	-44.1%
SMILES	Shiga inhibitor	CHX counter	Marburg entry inh	HCV inh	Lassa entry inh	FMDV inh
Cc1ccc(S(=O)(=O)N2CCN(S(=O)(=O)c3ccccc3)C2c2ccc(N(C)C)cc2)cc1 (centres undefined)	21.7	1.7	?	?	-5.7%	7.7%
Cc1cc(C(=O)CSc2n[nH]c(N)n2)c(C)n1-c1cccc(F)c1	72.9*	20.5*	-26.8%	?	18.4%	.
CCOC(=O)N1N=C(c2ccc(OC)cc2)CC1(O)C(F)(F)F (centres undefined)	48.9*	42.5*	.	1.4%	.	18.9%
Cc1ccc(NC(=O)N2CCC(c3ccccc3)C2)cc1C (centres undefined)	100.7*	52.6*	?	-10.3%	?	-22.0%
COc1cc(/C=N/NC(=O)c2cccnc2)ccc1OS(=O)(=O)c1cc(C)ccc1C	5.7	17.0*	?	?	?	?
CC(C)(C)OC(=O)N1CCC[C@H]1C(=O)NCC1CCC(C(=O)O)CC1 (some centres undefined)	-4.6	-3.8	-1.3%	13.7%	-3.3%	12.1%
CC(Sc1nnc(N)s1)C(=O)NNC(=O)c1cccc(Cl)c1 (centres undefined)	.	.	5.6%	-18.2%	0.1%	13.6%
O=C(NC1CCN(C(=O)N2c3ccccc3Sc3ccccc32)CC1)c1ccco1	-8.9	-3.2	?	?	?	-14.2%
CCN1C(=O)c2cccc3c(S(=O)(=O)N(C)C)ccc1c23	.	.	.	.	.	-2.1%
CCOC(=O)C1=C(C)OC(N)=C(C#N)C1c1cc2cc(C)ccc2nc1N1CCCCC1 (centres undefined)	45.5*	14.6	?	-1.6%	-1.1%	12.8%
Cc1ccc(Cl)cc1NS(=O)(=O)c1ccccc1	.	.	?	7.9%	?	42.8%
NC(=O)c1cc(C(=O)c2cccc(Cl)c2Cl)c[nH]1	-17.4	-2.0	5.0%[46.1 µM]	7.5%	14.2%[46.1 µM]	-16.8%
CCN1CCN(c2c(Cl)cccc2NC(=O)c2ccco2)CC1	-12.7	-3.0	1.7%	?	4.0%	0.0%
Cc1cc(-c2nnc(SCC(=O)Nc3ccccc3Cl)n2C)no1	14.8	-1.4	18.7%[46.1 µM]	9.3%	-19.1%	-13.5%
N#CC1=C(N)SC(N)=C(C#N)C1c1ccnc2ccccc12	2.0	-4.2	6.5%	9.8%	-1.3%	1.6%
CN1CCN(c2cc([N+](=O)[O-])ccc2Cl)CC1	19.6	-4.2	-1.5%	1.1%	4.5%	0.0%
COc1ccc2c(c1)CCc1c(C(=O)Nc3ccc(OC)cc3OC)noc1-2	.	.	25.7%[46.1 µM]	.	7.3%[46.1 µM]	6.0%
Cc1ccccc1-n1ncc2c(SCC(=O)NC3CCCC3)ncnc21	70.5*	32.1	?	3.98µM*	.	?
COc1cc(/C=N/Nc2ccc(F)cc2F)cc(OC)c1OC	38.6	9.2	2.0%	7.9%	-4.7%	-7.2%
CC(C)(C)NC(=O)CN(Cc1ccc2c(c1)OCO2)C(=O)CCC(=O)Nc1nccs1	37.9	14.7*	13.4%[46.1 µM]	3.1%	-19.3%	0.6%
COc1cccc(-n2cnc3sc(C)cc3c2=O)c1	27.5	16.3	19.3%[46.1 µM]	17.7%	-8.3%	21.1%
O=C(NCC(=O)N1CCCC1)c1ccc(Br)o1	13.3	5.7	?	-10.6%	6.5%	-1.7%
CCOc1ccc2nc(N3CCC(C(=O)Nc4c(C)cccc4C)CC3)sc2c1	.	.	?	.	.	20.2%

Source: PubChem (National Center for Advancing Translational Sciences (NCATS))
